Assay results as given in PubChem BioAssay (NCI).
Values joined by “and” are separate entries in the source; they are usually repeats but may differ in a detail not shown here. Identical values can stand only once. The panel holds about 79,000 compounds, 15% with a hit somewhere; the sample as a whole holds those more often. Active and inactive are the calls of the source. Cut-off read from the data, not from the text of the source: active = growth inhibition above about 70%; inactive = the rest.

What was measured:
[1] = NCI Yeast Anticancer Drug Screen. Data for the rad50 strain (AID 155);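 note: 0% = growth of vehicle-only cultures of the same strain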; settings: S. cerevisiae rad50 strain growth inhibition; at 50.0 µM; active compounds read high
Method in brief: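 Inhibition values express reduced yeast growth in compound-treated cultures relative to vehicle-treated controls.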

[2] = NCI Yeast Anticancer Drug Screen. Data for the mec2-1 strain (AID 157); settings: S. cerevisiae mec2-1 strain, at 50.0 µM, active compounds read high
Method in brief: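 mec2-1 yeast strain, carrying an alteration in DNA damage repair or cell cycle control, was exposed to compounds; growth inhibition was measured relative to vehicle-treated controls.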

[3] = NCI Yeast Anticancer Drug Screen. Data for the sgs1 mgt1 strain (AID 161);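 note: 0% = growth of cultures given vehicle only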; settings: S. cerevisiae sgs1 mgt1 strain, at 50.0 µM, active compounds read high
Method in brief: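 Yeast cells carrying a defined DNA-repair defect were exposed to test compounds. Growth inhibition was measured relative to vehicle-treated controls.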

[4] = NCI Yeast Anticancer Drug Screen. Data for the cln2 rad14 strain (AID 165);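 note: 0% = growth equal to vehicle treated cultures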; settings: S. cerevisiae cln2 rad14 strain, at 50.0 µM, active compounds read high
Method in brief: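 Yeast carrying cln2 and rad14 alterations (cell cycle control and DNA damage repair) were exposed to compounds. Growth inhibition was measured against vehicle-treated controls.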

[5] = NCI Yeast Anticancer Drug Screen. Data for the bub3 strain (AID 167); settings: S. cerevisiae bub3 mutant strain, at 50.0 µM, active compounds read high
Method in brief: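 Steps: expose the mutant yeast strain to compound; grow alongside vehicle-treated cultures; measure growth; express inhibition against the vehicle cultures.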

[6] = NCI Yeast Anticancer Drug Screen. Data for the mlh1 rad18 strain (AID 175); settings: S. cerevisiae mlh1 rad18 strain growth inhibition; at 50.0 µM; active compounds read high
Method in brief: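 Growth inhibition of the yeast strain was measured after compound exposure and expressed relative to vehicle-treated controls. The strain carries defined defects in DNA damage repair.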

Measured: growth inhibition

O=c1nc2n(CCN(CCCl)CCCl)c3cc(Cl)c(Cl)cc3nc-2c(=O)[nH]1
inactive: [1] 38% | [2] -1.65% | [3] 45% | [4] 34.6% | [5] 3.65% | [6] 26.4%

NC1=C(c2nc(-c3ccccc3)cs2)C(c2ccco2)c2c(c3ccccc3oc2=O)O1 (stereo not drawn)
inactive: [1] -4.7% | [2] 5.05% | [3] 23.8% | [4] 13.2% | [5] 6.35% | [6] 12.9%

CCC(=O)N(c1ccccc1)C(C)CN1CCC(O)(c2ccccc2)CC1 (stereo not drawn)
inactive: [1] 4.2% | [2] -12.4% | [3] 5.9% | [4] -37% | [5] -10.4% | [6] -8.15%

CN(C)c1cc(C(C)(C)C)nc(C(C)(C)C)c1
inactive: [1] 7.65% and 3% | [2] -1.1% and -1.8% | [3] 8.6% and 5.1% | [4] 1.25% and -5.95% | [5] 0.3% and -4.75% | [6] 9.05% and 10.4%

C[C@]12CCC(O)CC1=CC[C@@H]1[C@@H]2CC[C@]2(C)C(O)[C@H](n3ccnc3)C[C@@H]12 (stereo partly drawn)
inactive: [1] 30.1% | [2] 33.6% | [3] -6.05% | [4] 25.1% | [5] -11.7% | [6] -13.4%

OC(c1ccccc1)C(NC1CCCCC1)c1ccccc1 (stereo not drawn)
inactive: [1] -4.5% | [2] -18.6% | [3] -0.75% | [4] -24.2% | [5] -6.3% | [6] -56%

CCCCC(=O)O.[Ni]
inactive: [1] -11.2% | [2] -2.65% | [3] -9.7% | [4] -32% | [5] -30.9% | [6] -14.1%

NS(=O)(=O)c1ccc([As](=O)(O)c2ccccc2)cc1
inactive: [1] 14.2% | [2] -9.35% | [3] 7.85% | [4] 15.7% | [5] 9.5% | [6] -7.75%

COC(=O)C1=CO[C@@H](C)[C@@H]2CN3CCc4c([nH]c5cc(OC)ccc45)[C@H]3C[C@H]12
inactive: [1] -43.8% | [2] -32.6% | [3] -34% | [4] -30.1% | [5] -2.05% | [6] -41%

CC1(C)CC(OP(=O)(Cl)OC2CC(C)(C)N(O)C(C)(C)C2)CC(C)(C)N1O
inactive: [1] 1.8% | [2] -0.75% | [3] 7.85% | [4] -7.35% | [5] 1.1% | [6] -7.65%

C=CCn1cc2c3c(cccc31)C1CC(C)CN(C)C1C2 (stereo not drawn)
inactive: [1] 34.5% | [2] 36% | [3] 25% | [4] 39.9% | [5] 33.6% | [6] 28.9%

CP(C)C.[Ag][I]
inactive: [1] -26.4% | [2] -7.85% | [3] -0.15% | [4] -41.2% | [5] -9.3% | [6] -2.4%

CN1CCCC(OC(=O)C(c2ccccc2)C2(O)CCCC2)C1 (stereo not drawn)
inactive: [1] 30.6% | [2] -9.55% | [3] 27.1% | [4] -27.9% | [5] -1.85% | [6] 16.8%

O=CNNC(=O)C(Cl)Cl
inactive: [1] 4.25% | [2] -11.9% | [3] -10.1% | [4] -31.3% | [5] -3.45% | [6] 8.9%

O=C(Oc1cc(Cl)c(S(=O)(=O)F)cc1Cl)c1ccccc1Cl
active: [1] 93.5% | [2] 96% | [3] 97.1% | [4] 86.8% | [5] 94.9% | [6] 96.8%

CCC1(C(C)C)C(=O)NC(=S)N(C)C1=O (stereo not drawn)
inactive: [1] 29.6% | [2] -5.45% | [3] 2.9% | [4] 2.85% | [5] 0.95% | [6] 12.8%

C#CCN1C(=O)CN2C(Cl)(Cl)C2(c2ccccc2)c2cc(Cl)ccc21 (stereo not drawn)
inactive: [1] 20.1% | [2] 16.1% | [3] -13.4% | [4] -1.8% | [5] 3.35% | [6] 37.6%

C[P+](C)(C)C
inactive: [1] 15.6% and -6.8% | [2] -17.2% and 7.3% | [3] -6.6% and 1.45% | [4] 1.4% and -5.8% | [5] 12% and -17.4% | [6] -26.9% and -6.85%

CCCCCCC(=O)O[C@H]1CC[C@H]2[C@@H]3CCC4C/C(=N/NC(=O)c5cccc6c(=O)c7ccccc7[nH]c56)C=C(C)[C@]4(C)[C@H]3CC[C@]12C (stereo partly drawn)
inactive: [1] 3.1% | [2] -0.85% | [3] 16.6% | [4] 24.7% | [5] 8.45% | [6] -55.3%

O=C1NCCCCC1Cl (stereo not drawn)
inactive: [1] -12.4% | [2] -1.1% | [3] -4% | [4] -21% | [5] 8.8% | [6] 14.5%

N#CCc1ccc(Br)cc1
inactive: [1] 0.2% | [2] 0.8% | [3] 5.65% | [4] -16.9% | [5] -14.9% | [6] 5.8%

COC1CC(OC2C(C)OC(OC3C(C)OC(OC4C(C)OC(O[C@H]5CC[C@@]6(C)C(=CC[C@]7(O)[C@@H]6C[C@@H](OC(C)=O)[C@@]6(C)[C@]7(O)CC[C@@]6(O)C(C)=O)C5)CC4OC)CC3OC)CC2OC)OC(C)C1O (stereo partly drawn)
inactive: [1] -7.85% | [2] -7.45% | [3] -9.55% | [4] -3.7% | [5] -12.7% | [6] -47.1%

CCOC(=O)N=C=O
inactive: [1] -17.8% | [2] 4.7% | [3] -15.7% | [4] 11.9% | [5] -3.1% | [6] -1.85%

Cc1cc(C=C2C(=O)NC(=S)NC2=O)c(C)n1-c1ccccc1
inactive: [1] 14.3% | [2] -4.6% | [3] 17.7% | [4] -43.3% | [5] 8.6% | [6] 5.15%

C(=Nc1ccccc1)C1CCCC[N-]1.C(=Nc1ccccc1)C1CCCC[N-]1.[Cu+2].[O-][Cl+3]([O-])([O-])O (stereo not drawn)
active: [1] 90.5% | [2] 83.6% | [4] 92.5% | [5] 74.2% | [6] 88%
inactive: [3] 65%

CNP1(NC)=NP(N(C)C)(N(C)C)=NP(N(C)C)(N(C)C)=N1
inactive: [1] -15.9% | [2] 0.45% | [3] -3% | [4] -19.4% | [5] 11.6% | [6] 13.2%

COc1cccc(C(O)CN(C)C)c1OC (stereo not drawn)
inactive: [1] 7.05% | [2] -6.65% | [3] 11.2% | [4] 30.2% | [5] -9.85% | [6] 9.95%

N/C(=N\S(=O)(=O)c1ccccc1)N[N+](=O)[O-]
inactive: [1] 5.15% and -5.6% | [2] -1.15% and -8.9% | [3] -9.05% and -5.2% | [4] -39.2% and -2.6% | [5] -9.25% and 7.05% | [6] 4.45% and -9.75%

O=C(O)c1cc[c]([Hg][S]c2ncnc3nc[nH]c23)cc1
active: [1] 99% | [2] 98.3% | [3] 98.6% | [4] 98.2% | [5] 97.5% | [6] 98.9%

CC([NH-])C(=O)O.CC([NH-])C(=O)O.[Cu+2] (stereo not drawn)
inactive: [1] -0.95% | [2] 11.3% | [3] 15.6% | [4] -40.1% | [5] -15.9% | [6] 19.6%

Cc1cc(Cc2cc(C)c(NC(=O)C(=O)C3C(=O)NC(=S)NC3=O)c(C(C)C)c2)cc(C(C)C)c1NC(=O)C(=O)C1C(=O)NC(=S)NC1=O
inactive: [1] -20.6% | [2] -8% | [3] -18.9% | [4] 21.6% | [5] 8.55% | [6] -11.7%

ClCCN(CCCl)c1ccc(/C=N/N2CCN(/N=C/c3ccc(N(CCCl)CCCl)cc3)CC2)cc1
inactive: [1] 7.85% | [2] -2.9% | [3] 21.9% | [4] 7.85% | [5] -11.1% | [6] -1.25%

COC(=O)C1C(O)CC2(O)CC(O)CC(O)C(O)CCC(O)CC(O)CC(=O)OC(C)C(C)C(O)C(C)/C=C/C=C/C=C/C=C/C=C/C=C/C=C/C(OC3OC(C)C(O)C(N)C3O)CC1O2 (stereo not drawn)
inactive: [1] -6.8% | [2] 6.95% | [3] -4.9% | [4] 6.15% | [5] 1.6% | [6] -3.7%
